Screens from PubChem BioAssay.
This is one part of a sample in which hits are shown more often than they occur.
RXFP1 antag: RXFP1 (human) relaxin receptor antagonism; Q9HBX9; HEK293-RXFP1, relaxin-stimulated cAMP HTRF, 30 min; stronger effect = lower value; activity change, negative = inhibition, % at 57.5 µM; 350,000 compounds, 0.59% hits; AID 1259400;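 active = activity change of -60% or lower, but not beyond a set lower limit; inconclusive = change between -60% and -40%, or beyond the set limit; inactive = change above -40%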
HEK293 tox: cytotoxicity counter-screen for GLP-1 receptor inverse agonists; HEK293 cAMP-luciferase reporter cells, luminescence, 24 h; Potency, µM (top dose mostly 38.3 µM), usual class: inhibitors; 410,000 compounds, 0.13% hits; AID 624418;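 note: loss of luciferase light is scored as toxicity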
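Cells in DMEM/10% Nu serum/1% pen-strep, 1536-well format. Pre-incubated 12 h, dosed with 23 nL compound, incubated a further 24 h. Luciferase detection, 12 min at room temp, luminescence.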
RXFP1 agonist: agonists of human relaxin receptor RXFP1; Q9HBX9; HEK293T-RXFP1 cAMP TR-FRET, 30 min; response scale: percent of porcine relaxin response, buffer zero; Potency, µM (titrated, usually from 57.5 µM), usual class: activators; 370,000 compounds, 0.3% hits; AID 2676; note: nearly all actives have a fitted effect of over 60% in size
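HEK293 cells stably expressing RXFP1, treated 30 min at 37C with compounds plus PDE4 inhibitor Ro 20174; cAMP measured by HTRF TR-FRET. Normalized to buffer and 29 nM porcine relaxin; EC50 by Hill fit.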
NPSR antag: antagonists of human neuropeptide S receptor cAMP signaling; CHO-NPSR cells, cAMP TR-FRET, antagonist mode; Potency, µM (doses to about 38.3 µM), actives largely listed as inhibitors; 220,000 compounds, 1% hits; AID 1461; note: nearly all actives have a fitted effect of over 50% in size
Target sequence (Q6W5P4 whole entry, looked up): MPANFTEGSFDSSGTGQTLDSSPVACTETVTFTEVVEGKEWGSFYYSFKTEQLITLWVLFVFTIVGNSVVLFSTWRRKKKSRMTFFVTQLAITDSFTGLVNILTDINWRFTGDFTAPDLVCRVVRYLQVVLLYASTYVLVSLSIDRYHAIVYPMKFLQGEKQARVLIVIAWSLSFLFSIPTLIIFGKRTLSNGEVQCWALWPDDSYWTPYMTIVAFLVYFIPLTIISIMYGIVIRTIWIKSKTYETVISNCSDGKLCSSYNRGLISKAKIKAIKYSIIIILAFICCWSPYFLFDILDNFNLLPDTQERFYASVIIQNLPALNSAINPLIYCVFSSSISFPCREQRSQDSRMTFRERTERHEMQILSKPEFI
PTHR1 ag: activates the human parathyroid hormone receptor PTHR1. Q03431. HEK293 GP2 PTHR1 cells, GloSensor cAMP luminescence, 1 h. Potency, µM (doses to about 115 µM), usual class: activators. 410,000 compounds, 0.075% hits; note: nearly all actives have a fitted effect of over 55% in size
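HEK-293-derived GP2 cells expressing PTHR1 and a GloSensor cAMP reporter, 3,000/well, plated overnight, given luciferin plus IBMX (each 0.5 mM as added) for 1 h at 37 °C, then compound for 1 h at 37 °C. Luminescence was read after 15 min at room temperature.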
TSHR antag: blocks TSH signaling through the human TSH receptor; P16473; 330,000 compounds, 0.2% hits; TSHR-expressing cells, TSH-stimulated cAMP HTRF, 2 h; stronger effect = lower value; activity change, negative = inhibition, % at 11.5 µM;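 active = activity change below a set negative limit, meaning inhibition stronger than a set level, cut at about -70% in these data; inconclusive = activity change between two set negative limits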
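TSHR-expressing cells were treated with compounds, then stimulated with TSH at EC80 (4nM final) for 2 hours at 37 deg C. Cellular cAMP was measured by HTRF competition between lysate cAMP and cAMP-d2 for a cryptate-labelled anti-cAMP antibody.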
Numbers stand for hits; . = inactive; ? = inconclusive; / = no result shown; [ ] = another dose, or the depositor's remark. Unless noted, calls come from the whole dose curve; as a rule, active = well fitted curve in the direction sought with a large enough effect; inconclusive = small, poorly fitted or top-dose-only effect, or another doubt; inactive = no such curve, though single readings can be large; an effect the other way counts as inactive or inconclusive.

SMILES	RXFP1 antag	HEK293 tox	RXFP1 agonist	NPSR antag	PTHR1 ag	TSHR antag
O=[N+]([O-])c1cc(S(=O)(=O)N2CCCCCC2)ccc1Cl	.	11µM	.	.	.	.
Cc1cccc(N(C)S(=O)(=O)c2cc3[nH]c(=O)c(=O)[nH]c3cc2C)c1	.	.	.	/	.	/
Cc1ccccc1CS(=O)(=O)c1nnc([C@H](CC(C)C)NC(=O)OC(C)(C)C)o1	.	?	.	10µM	.	.
COc1ccc(-c2cc(NC=O)c3ncc(-c4ccc(OC)c(OC)c4)n3c2)cc1	/	?	/	/	.	/
O=C(O)c1cccc(-c2noc(-c3ccccc3F)n2)c1	.	/	/	/	/	/
CCC(c1nnnn1-c1ccc2c(c1)OCCO2)N1CCN(c2ccccc2OC)CC1 (stereo not drawn)	/	.	/	/	.	/
NS(=O)(=O)c1cc(C(=O)NN2C[C@H]3[C@H]4CCC(C4)[C@H]3C2)ccc1Cl	.	/	/	/	/	/
Nc1c(C(=O)O)ccc2c1C(=O)c1ccccc1C2=O	.	10µM	.	.	.	.
O=C(CCCn1c(=O)c2cccn2c2ccccc21)NCCc1ccc(Cl)cc1	-71.1	.	.	/	.	/
COc1ccc([C@]23Cc4ccccc4C(O2)C2=C(CC(C)(C)CC2=O)O3)cc1	/	/	.[11.5 µM]	/	/	/
CCOc1cccc(/C=N/NC(=O)c2cc(-c3cccn3C)n[nH]2)c1O	-77	?	.	.	.	.
COC(=O)C1CCCN1S(=O)(=O)c1ccc2ccccc2c1 (stereo not drawn)	.	.	.	.	?	-78
CN(C)[C@@H](CCOc1cccc2ccccc12)c1ccccc1	.	/	/	/	/	/
COc1cc(/C=N/N=C2/C(=O)Nc3ccccc32)ccc1O	.	?	.	.	.	.
Cn1c(=O)c2c(SCc3c(F)cccc3Cl)nc(CC(C)(C)C)nc2n(C)c1=O	.	.	.	10µM	.	.
CCCCOC(=O)NS(=O)(=O)c1sc(CC(C)C)cc1-c1ccc(Cn2c(CC)nc3c(C)cc(C)nc32)cc1	/	/	.	13µM	/	.
O=C(CNC(=O)N1CC(=O)Nc2ccccc21)Nc1ccc(Cl)cc1	-61	.	.	/	.	.
O=C(CN(Cc1ccccc1Cl)C(=O)CCC(=O)Nc1nccs1)NCC1CCCO1 (stereo not drawn)	.	.	.	/	.	.
Oc1ccc(/C=N/n2c(-c3ccco3)csc2=Nc2cccnc2)c(O)c1	-62	.	.	.	.	.
O=c1c2ccccc2[nH]c(=S)n1CCN1CCc2ccccc2C1	-75.3	?	.	.	.	.
CC(=C1SC(=S)NC1=O)c1ccccc1	.	.	/	/	.	/
COc1ccccc1Nc1nnc(SCc2nnc(-c3cc(OC)c(OC)c(OC)c3)o2)s1	.	.	.	.	.	.
COc1ccccc1N1CCN(C(=O)CCC(=O)N2CCN(c3ccccc3OC)CC2)CC1	.	.	.	/	.	.
CN1CCN(CCOC2Cc3ccccc3Sc3ccc(Cl)cc32)CC1 (stereo not drawn)	-70	?	.	.	?	.
CCCC1=NN2C(=N)/C(=C\c3cc(C)n(-c4cccc(C)c4)c3C)C(=O)N=C2S1	/	.	.	.	.	.
SMILES	RXFP1 antag	HEK293 tox	RXFP1 agonist	NPSR antag	PTHR1 ag	TSHR antag
CCOc1cc(C)c(-c2onc(C(F)(F)F)c2-c2csc(C)n2)c(O)c1	-84	?	.	.	.	.
C[C@@H]1CN([C@@H](C)CO)C(=O)CCCn2nncc2CO[C@H]1CN(C)C(=O)Nc1ccc2c(c1)OCO2	.	.	/	/	.	/
O=C(CSc1nc2ccccc2nc1Cc1ccccc1)Nc1ccccc1C(F)(F)F	/	.	?	/	.	/
Cc1ccc(CN2C(=O)CN(C3CCC(C)CC3)C(=O)C2c2ccc(F)cc2)cc1 (stereo not drawn)	.	.	.	/	.	/
Cc1cccc(OCC(O)CN2C(C)(C)CC(O)CC2(C)C)c1 (stereo not drawn)	.	.	.	.	.	/
CC(C)(C)C(=O)NC(=S)NNC(=O)c1ccc(-c2ccccc2)cc1	.	.	.	.	.	-81.5
Cc1ccc(OCC(=O)NC2CC(C)(C)NC(C)(C)C2)cc1C	-82	.	.	.	.	.
Cc1c(C(=O)OCc2ccccc2)[nH]c2c1C(=O)CC(c1ccc(C(C)(C)C)cc1)C2 (stereo not drawn)	.	.	.	/	.	/
CCN(CC)S(=O)(=O)c1cccc(NC(=O)Nc2cccc(C(F)(F)F)c2)c1	.	?	.	10µM	.	-74
COc1ccc(Br)cc1-c1nc(CCl)cs1	.	.	17.8µM	.	.	.
O=C(Nc1nc(-c2ccco2)c(-c2ccco2)s1)C1CCC1	-61	.	.	.	.	.
COc1cc(-c2nnc(CSc3nnc(Nc4ccc(C(C)C)cc4)s3)o2)cc(OC)c1OC	.	11µM	.	.	.	.
CCc1ccc(CNC(=O)c2cc3c(C)nc4ccccc4c3o2)cc1	.	.	.	.	.	.
Cc1cccc(NC(=S)NCc2ccccn2)c1	.	?	.	.	.	.
O=C(O)c1ccccc1NS(=O)(=O)c1cccc(C(F)(F)F)c1	.	.	.	.	.	.
NC(=O)c1ccccc1NC(=O)CCn1c(=S)oc2ccccc21	.	.	.	/	.	.
O=C(CCCn1c(=O)[nH]c2ccc(Br)cc2c1=O)N1CCN(c2cccc(Cl)c2)CC1	/	.	.	/	.	/
